PubChem BioAssay (NCI)
Where “and” joins values, the source holds several entries; their conditions need not be identical. Equal entries are not always repeated. Compounds without any hit were thinned out: in the full panel of roughly 83,000, 20% have a hit.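 For each line, cells grew in 96-well plates with the test compound present at a single concentration for 48 hours.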 Calls of active or inactive are those of the source. How the source made its calls: active means growth percent below 10; inactive means the rest.

Tests used:
Assay in all cases: NCI-60 one-dose screen, 48 h (100 = growth as untreated, 0 = no growth, -100 = all killed)
Settings in all cases: 10 µM unless noted
DU-145 prostate = system: DU-145 prostate
K-562 leukemia = system: K-562 leukemia
MALME-3M melanoma = system: MALME-3M melanoma
MDA-MB-231 breast = system: MDA-MB-231 breast
RXF 393 renal = system: RXF 393 renal
SF-268 CNS = system: SF-268 CNS
SF-295 CNS = system: SF-295 CNS
SF-539 CNS = system: SF-539 CNS
UACC-257 melanoma = system: UACC-257 melanoma
M14 melanoma = system: M14 melanoma

Row | SMILES | growth (DU-145 prostate) | growth (K-562 leukemia) | growth (MALME-3M melanoma) | growth (MDA-MB-231 breast) | growth (RXF 393 renal) | growth (SF-268 CNS) | growth (SF-295 CNS) | growth (SF-539 CNS) | growth (UACC-257 melanoma) | growth (M14 melanoma)
1 | COc1sc(/C=N/NC(=O)c2[nH]c3ccc(Br)cc3c2-c2ccccc2)cc1Cl | -63.2% (active) | 9.98% (active) | 18.1% (inactive) | -68% (active) | -25.7% (active) | -17.2% (active) | -40.6% (active) | -85.3% (active) | 29% (inactive) | -3.6% (active)
2 | COc1cc(C=O)ccc1OC(=O)c1cc(-c2ccc(C)cc2)n(-c2ccc(S(C)(=O)=O)cc2)n1 | 108% (inactive) | 86.5% (inactive) | 102% (inactive) | 97.3% (inactive) | 117% (inactive) | 116% (inactive) | 103% (inactive) | 105% (inactive) | 101% (inactive) | 109% (inactive)
3 | COc1ccc(NC(=O)Nc2nc3ccc([N+](=O)[O-])cc3s2)cc1 | 24.8% (inactive) | 9.59% (active) | -1.52% (active) | 46.1% (inactive) | -0.305% (active) | 38.6% (inactive) | 35.6% (inactive) | 7.77% (active) | 16% (inactive) | 57.6% (inactive)
4 | O=C1Nc2cc(-c3ccc(NS(=O)(=O)c4ccc(C(F)(F)F)cc4)cc3)ccc2/C1=C/c1ccc[nH]1 | 40.6% (inactive) | 11.4% (inactive) | 63.3% (inactive) | 66.7% (inactive) | 25% (inactive) | 55.5% (inactive) | 17.6% (inactive) | 42.4% (inactive) | 26.3% (inactive) | 55.3% (inactive)
5 | O=CNc1ccc(-n2cnc3cc(-c4ccc(O)cc4)ccc32)cc1 | 86.7% (inactive) | 64.7% (inactive) | 65.9% (inactive) | 108% (inactive) | 86.5% (inactive) | 84.6% (inactive) | 103% (inactive) | 60.5% (inactive) | 98.8% (inactive) | 91.5% (inactive)
6 | Cc1ccc2c(c1)/C(=C/C(=O)c1cc3ccccc3oc1=O)C(=O)N2 | 83.9% (inactive) | 6.62% (active) | -27.8% (active) | 65.1% (inactive) | -41.2% (active) | 84.4% (inactive) | 104% (inactive) | 61.1% (inactive) | 73.3% (inactive) | 37% (inactive)
7 | COc1cc(/C=C/C(=O)c2ccc(S(=O)(=O)NCCNc3nc(N(C)C)nc(N4CCOCC4)n3)cc2)cc(OC)c1OC | 13.8% (inactive) | -67.8% (active) | 41.2% (inactive) | -82% (active) | -100% (active) | -3.35% (active) | -68.1% (active) | -87.3% (active) | -26.5% (active) | -54.7% (active)
8 | O=C(NNC(=S)NC(=O)c1ccccc1)c1ccc(OCc2nc3ccc(Cl)cc3[nH]2)cc1 | 26.3% (inactive) | 4.64% (active) | -75.4% (active) | -71.2% (active) | -56.7% (active) | -2.2% (active) | -80.9% (active) | -91.2% (active) | -24.8% (active) | -54.5% (active)
9 | COc1ccc2[nH]c(O)c(N=Nc3nc(-c4ccc(Br)cc4)cs3)c2c1 | 16% (inactive) | 17.9% (inactive) | -36.3% (active) | 35.7% (inactive) | -64.2% (active) | 30.5% (inactive) | 9.66% (active) | -68.4% (active) | 30.3% (inactive) | 14.4% (inactive)
10 | N#CC1=C(c2cccs2)Nc2c(c(-c3ccccc3)nn2-c2ccccc2)C12C(=O)Nc1ccccc12 (stereo not given) | 33.5% (inactive) | 9.66% (active) | 26.9% (inactive) | 34.2% (inactive) | -13.4% (active) | 54.3% (inactive) | 40.3% (inactive) | -45.2% (active) | 88% (inactive) | 14.6% (inactive)
11 | COc1ccc(C(=O)/C=C/c2ccc3c(c2)OCCO3)cc1S(N)(=O)=O | 44.7% (inactive) | 16.7% (inactive) | 88.3% (inactive) | 86.5% (inactive) | 88.5% (inactive) | 111% (inactive) | 79.5% (inactive) | 44.9% (inactive) | 77.9% (inactive) | 89.7% (inactive)
12 | O=CNc1cccc(-n2cnc3cc(-c4ccc(O)cc4)ccc32)c1 | 43.7% (inactive) | 12.2% (inactive) | 42.8% (inactive) | 55.3% (inactive) | 11% (inactive) | 40.7% (inactive) | 25.5% (inactive) | -6.56% (active) | 84.7% (inactive) | 57.2% (inactive)
13 | CCOC(=O)c1ccc(NC(=S)NC(=O)c2ccc(NC(=O)C(C)C)cc2OC)cc1 | 78.2% (inactive) | 10.7% (inactive) | 3.16% (active) | 47.2% (inactive) | 74.2% (inactive) | 68.1% (inactive) | 36.8% (inactive) | 79.6% (inactive) | 42% (inactive) | 34.1% (inactive)
14 | O=C1Nc2cc(-c3ccc(NS(=O)(=O)c4ccc(-c5ccccc5)cc4)cc3)ccc2/C1=C/c1ccc[nH]1 | -11.5% (active) | 18.8% (inactive) | 50% (inactive) | 63.9% (inactive) | -37.3% (active) | 75.8% (inactive) | 30.9% (inactive) | 37.4% (inactive) | 58.9% (inactive) | 38% (inactive)
15 | COc1c(B(O)O)cc(F)cc1-c1nc2c(F)cc3[nH]ncc3c2c2c1CCCC2 | 14.6% (inactive) | 38.8% (inactive) | 50.9% (inactive) | 3.96% (active) | -45.4% (active) | 30.3% (inactive) | 15.2% (inactive) | -44% (active) | 40% (inactive) | 38.2% (inactive)
16 | N/C(=N\c1nc2ccc([N+](=O)[O-])cc2s1)NC(=O)Nc1ccccc1Cl | 45.5% (inactive) | 13% (inactive) | -17.1% (active) | 15% (inactive) | 25% (inactive) | 56.1% (inactive) | 58.5% (inactive) | 11.1% (inactive) | 89.6% (inactive) | 62.8% (inactive)
17 | CCCCNc1ccc2c3c(cccc13)C(=O)N(c1cccc(-c3nn(-c4ccccc4)cc3-c3nc4ccccc4s3)c1)C2=O | 106% (inactive) | 89.5% (inactive) | 103% (inactive) | 99.1% (inactive) | 98.5% (inactive) | 109% (inactive) | 104% (inactive) | 101% (inactive) | 113% (inactive) | 99.6% (inactive)
18 | COc1ccc2[nH]c(O)c(N=Nc3nc(-c4ccc(Cl)cc4)cs3)c2c1 | 4.95% (active) | 12.1% (inactive) | -63.5% (active) | 17.6% (inactive) | -90% (active) | -9.32% (active) | -46% (active) | -60.5% (active) | 9.82% (active) | -9.9% (active)
19 | Nc1nnc(CS(=O)(=O)c2ccccc2)s1 | 113% (inactive) | 98.9% (inactive) | 94.1% (inactive) | 102% (inactive) | 172% (inactive) | 105% (inactive) | 99.2% (inactive) | 101% (inactive) | 97.1% (inactive) | 97.3% (inactive)
20 | COc1ccc(Nc2ncnc3sc4c(c23)CCN(Cc2ccccc2)C4)cc1 | 94.3% (inactive) | 45.3% (inactive) | 107% (inactive) | 87.5% (inactive) | 74.6% (inactive) | 66.1% (inactive) | 67.6% (inactive) | 91.3% (inactive) | 94.6% (inactive) | 81.1% (inactive)
21 | O=C1C=CC(=CC=C2N(Cc3ccc4ccccc4c3)c3ccccc3N2Cc2ccc3ccccc3c2)C=C1 | 43.2% (inactive) and 32.7% (inactive) | 13.5% (inactive) and 6.33% (active) | 4.02% (active) and 3.15% (active) | -40.7% (active) and -24.6% (active) | 31.6% (inactive) and 30.9% (inactive) | 67.5% (inactive) and 56.8% (inactive) | 39.3% (inactive) and 58.2% (inactive) | 15.5% (inactive) and 16.9% (inactive) | -0.845% (active) and 20.9% (inactive) | 20.8% (inactive) and 29.8% (inactive)
22 | CN(C)c1nc(NCCNS(=O)(=O)c2ccc(C(=O)/C=C/c3ccc(F)cc3)cc2)nc(N2CCOCC2)n1 | 33.3% (inactive) | 0.84% (active) | 84.8% (inactive) | 36.4% (inactive) | 76.6% (inactive) | 73% (inactive) | 79.2% (inactive) | 12.2% (inactive) | 70.1% (inactive) | 12.7% (inactive)
23 | COc1ccc(C(=O)c2c(N)c(C#N)cn2-c2ccc([N+](=O)[O-])cc2)cc1 | 109% (inactive) | 104% (inactive) | 102% (inactive) | 99% (inactive) | 94.2% (inactive) | 99.6% (inactive) | 91.9% (inactive) | 95.7% (inactive) | 111% (inactive) | 113% (inactive)
24 | O=C(CSc1nc2ccccc2c(=O)[nH]1)Nc1ccccc1C(=O)O | 129% (inactive) | 97.8% (inactive) | 79.4% (inactive) | 94.6% (inactive) | 99.4% (inactive) | 94.1% (inactive) | 101% (inactive) | 92.7% (inactive) | 103% (inactive) | 105% (inactive)
25 | COc1ccc(NC(=O)N/N=C/c2c[nH]c3ccccc23)cc1 | 27.6% (inactive) | 17.8% (inactive) | 61.9% (inactive) | 44.7% (inactive) | 20.2% (inactive) | 55.7% (inactive) | 16.4% (inactive) | -13.6% (active) | 72.9% (inactive) | 29.7% (inactive)
